# Results filed as inconclusive are left out. Active and inactive are the calls of the source. Calls follow the shape of the dose curve; as a rule, active = well fitted cell-killing curve with a large enough effect in the repeat runs; inconclusive = weak or mixed curves, or effect the other way; inactive = flat fitted curve, though single readings scatter.
# Experiment: qHTS assay to identify small molecule antagonists of the estrogen receptor alpha (ER-alpha) signaling pathway using the BG1 cell line in the presence of 0.1 nM 17-beta-estradiol - cell viability counter screen (AID 1259241); also: nearly all actives have a fitted effect of over 40% in size
# Details: VM7Luc4E2 (BG1) viability, CellTiter-Fluor protease, 22 h, 0.1 nM estradiol agonist added; series mostly up to 92.4 µM; activity change, negative = cytotoxicity: at the top concentration
# Source text: National Center for Advancing Translational Sciences [NCATS]
# NIH Chemical Genomics Center [NCGC]
# U.S. Environmental Protection Agency [EPA]
# National Institutes of Environmental Health Sciences [NIEHS]
# National Toxicology Program [NTP]
# U.S. Food and Drug Administration [FDA]
# Estrogen receptor (ER), a member of the nuclear hormone receptor plays an important role in development, metabolic homeostasis and reproduction. Two subtypes of ER, ER-alpha and ER-beta, have similar expression patterns with some uniqueness in both types. Endocrine disrupting chemicals (EDCs) and their interactions with steroid hormone receptors like ER causes disruption of normal endocrine function. Therefore, it is important to understand the effect of environmental chemicals in ER signaling pathway. For identifying ER antagonists, VM7Luc4E2 cell line was used to screen against Tox21 compound libraries.
# VM7Luc4E2 cell line (provided by Denison MS, University of California) endogenously express full-length ER-alpha and is stably transfected with a plasmid containing four estrogen responsive elements (ERE) upstream of a luciferase reporter gene. The current screening for identification of ER-alpha inhibitors against Tox21 compound libraries used lower concentration (0.1 nM) of 17beta-Estradiol as a stimulator. The cytotoxicity of the Tox21 compound libraries against VM7Luc4E2 cell line was tested by measuring live-cell protease activity using CellTiter-Fluor assay in the same wells.
# Tox21 Assay Protocol Summary:
# VM7Luc4E2 cells were cultured in phenol red free assay medium containing 10% charcoal stripped FBS for 5 days prior to the assay. The cells were dispensed at 4,000 cells/well in 4 uL of assay medium into white wall/solid-bottom 1536-well plates (Corning Life Sciences, Corning, NY) using a Multidrop Combi (ThermoFisher Scientific, Waltham, MA) dispenser. After the assay plates were incubated at 37C and 5% CO2 for 24 hr, 23 nL of compounds dissolved in DMSO, positive controls or DMSO only was transferred to the assay plates by a Pintool station (Kalypsys, San Diego, CA). The transfer of compounds was followed by the addition of 1 uL of 0.1 nM (final concentration) agonist (17beta-Estradiol)/assay medium using a Flying Reagent Dispenser (FRD, Aurora Discovery, San Diego, CA). The plates were incubated at 37C and 5% CO2 for 22 hr. For cytotoxicity assay, 1 uL of CellTiter-Fluor reagent (Promega Corporation, Madison, WI) was added to each well using the FRD and after 30 min incubation at 37C and 5% CO2, The fluorescence intensity was measured using ViewLux plate reader (PerkinElmer, Shelton, CT).
# % is scaled to controls: 0 for no effect and ±100 for the full control effect; potency is read from the fitted curve at half-maximal effect.
SMILES,"activity change, negative = cytotoxicity",Potency
[O]=[Cr][O][Cr]=[O],10.8% (inactive),
CC1CCCC1,1.52% (inactive),
O=[N+]([O-])c1cccc2cccc([N+](=O)[O-])c12,0.119% (inactive),
CCCCn1cc[n+](C)c1 (tested in a mixture with another compound),6.91% (inactive),
CC(Cc1ccccc1)N(C)Cc1ccco1 (stereo not given),-2.22% [at 42.5 µM] (inactive),
CC[N+]1(CC)CCC(OC(=O)C(O)(c2ccccc2)c2ccccc2)C1 (stereo not given),0.334% [at 42.5 µM] (inactive),
N#CSCc1ccccc1,-3.19% (inactive),
CC(C)[C@@H](Nc1ccc(C(F)(F)F)cc1Cl)C(=O)OC(C#N)c1cccc(Oc2ccccc2)c1 (stereo not given in full),3.81% (inactive),
CC1(C)C(C=C(Cl)Cl)C1C(=O)OC(C#N)c1ccc(F)c(Oc2ccccc2)c1 (stereo not given),-2.22% (inactive),
C[C@]12Cc3cn[nH]c3C[C@@H]1CC[C@@H]1[C@@H]2CC[C@@]2(C)[C@H]1CC[C@]2(C)O,-1.63% [at 42.5 µM] (inactive),
CC(=O)C(Cl)C(=O)N(C)C (stereo not given),0.215% (inactive),
C[C@H]1[C@H](c2ccc(Cl)cc2)SC(=O)N1C(=O)NC1CCCCC1,-19% (inactive),
CN/C(=N\[N+](=O)[O-])NCc1cnc(Cl)s1,1.37% (inactive),
CCO/N=C(\CC)C1=C(O)CC(c2c(C)cc(C)cc2C)CC1=O (stereo not given),0.859% (inactive),
Nc1nc(N)nc(Cl)n1,8.9% (inactive),
CC(=O)[O-].CC(=O)[O-].[Co+2],1.16% (inactive),
O=S1OCC2C(CO1)C1(Cl)C(Cl)=C(Cl)C2(Cl)C1(Cl)Cl (stereo not given),,inactive
CC1=C2C[C@H]3[C@@H](CC=C4C[C@@H](O)CC[C@@]43C)[C@@H]2CC[C@]12O[C@@H]1C[C@H](C)CN[C@H]1[C@H]2C,-4.9% [at 42.5 µM] (inactive),
CCn1cc[n+](C)c1 (tested in a mixture with another compound),7.39% (inactive),
Clc1ccc(C2(Cn3cncn3)OCCO2)c(Cl)c1,1.77% (inactive),

SMILES,"activity change, negative = cytotoxicity",Potency
CNC(=O)O/N=C(\C)C(C)S(C)(=O)=O (stereo not given),-0.224% [at 872 µM] (inactive),
CCc1cccc(C)c1N(C(=O)CCl)[C@@H](C)COC,-7.2% (inactive),
Cc1ccc(C)c2ccccc12,1.19% (inactive),
COc1ccc2[nH]cc(CCN(C(C)C)C(C)C)c2c1,-2.63% (inactive),
Cc1ccc2cc3c(ccc4ccccc43)c3c2c1CC3,-8.09% [at 42.5 µM] (inactive),
CNC(=O)CSP(=O)(OC)OC,4.74% (inactive),
CCCCn1cc[n+](C)c1.[Cl][Fe-]([Cl])([Cl])[Cl],4.96% (inactive),
C=CCBr,1.51% (inactive),
COP(=S)(NC(C)C)Oc1ccc(C)cc1[N+](=O)[O-] (stereo not given),-11.5% (inactive),
COC(=O)c1ccccc1S(=O)(=O)NC(=O)Nc1nc(C)nc(OC)n1,8.15% (inactive),
CC(=O)[O-].CC(=O)[O-].CC(=O)[O-].[Cr+3],-1% (inactive),
O=[N+]([O-])c1cc(C(F)(F)F)c(Cl)c([N+](=O)[O-])c1Nc1ncc(C(F)(F)F)cc1Cl,,21.7 µM (active)
[Cl-].[Cl-].[Sn+2],0.589% (inactive),
Clc1cc(Cl)c(-c2cc(Cl)c(Cl)cc2Cl)cc1Cl,7.22% [at 42.5 µM] (inactive),
COc1c2c(cc3c1OCO3)CCN(C)C2,-9.76% [at 42.5 µM] (inactive),
CCCC[N+]1(C)CCCC1 (tested in a mixture with another compound),1.47% (inactive),
CSC(C)(C)/C=N/O,8.69% (inactive),
Brc1ccc(Oc2ccc(Br)cc2Br)c(Br)c1,0% (inactive),
CC#C[C@]1(O)CC[C@H]2[C@@H]3C[C@H](C)C4=CC(=O)CC[C@]4(C)[C@H]3CC[C@@]21C,7.4% [at 42.5 µM] (inactive),
BrCCCBr,6.02% (inactive),
